# Data published in the supplement of paper PMC8728848.
# Shown is part of a subset that was picked to be rich in the strongest signals.
# B1: CFEM-CGl (Candida glabrata), Q6FRS0 (protein)
# chain: VLATPPACLLACVAQVSKQSSQCHTLNQVGCFCENENTAIKNCLDSICPNGNSDAAYTAFKNSCGDVGKAVASV
# Legend:
# Test in all cases: glycan array binding signal (z-score within array); higher = stronger binding
# Conditions in all cases: glycan notation: IUPAC condensed, linker removed
# [1] = molecular target: Fuc(a1-2)Gal(b1-3)GalNAc(a1-3)[Fuc(a1-2)]Gal(b1-4)Glc
# How it was run: (§1)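 The Consortium for Functional Glycomics database supplied 3228 glycan arrays, of which those lacking an available protein sequence were dropped. The binding signal, a within-array Z-score, was averaged across arrays of the same protein sequence and across linkers. Negative scores can be read as non-binding.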
# [2] = molecular target: Fuc(a1-2)Gal(b1-3)GlcNAc(b1-2)Man(a1-3)[Fuc(a1-2)Gal(b1-3)GlcNAc(b1-2)Man(a1-6)]Man(b1-4)GlcNAc(b1-4)[Fuc(a1-6)]GlcNAc
# How it was run: as §1
# [3] = molecular target: Fuc(a1-2)Gal(b1-4)GlcNAc(b1-3)Gal(b1-4)GlcNAc
# How it was run: as §1
# [4] = molecular target: Fuc(a1-2)Gal(b1-4)GlcNAc(b1-3)Gal(b1-4)GlcNAc(b1-2)Man(a1-3)[Fuc(a1-2)Gal(b1-4)GlcNAc(b1-3)Gal(b1-4)GlcNAc(b1-2)Man(a1-6)]Man(b1-4)GlcNAc(b1-4)GlcNAc
# How it was run: as §1
# [5] = molecular target: Fuc(a1-2)Gal(b1-4)GlcNAc(b1-3)GalNAc
# How it was run: as §1
# [6] = molecular target: Fuc(a1-2)Gal(b1-4)GlcNAc(b1-6)GalNAc
# How it was run: as §1
# [7] = molecular target: Fuc(a1-2)Gal(b1-4)GlcNAc6S
# How it was run: as §1
# [8] = molecular target: Fuc(a1-2)[GalNAc(a1-3)]Gal(b1-3)GalNAc(a1-3)[Fuc(a1-2)]Gal(b1-4)GlcNAc
# How it was run: as §1
# [9] = molecular target: Fuc(a1-2)[GalNAc(a1-3)]Gal(b1-4)GlcNAc(b1-2)Man(a1-3)[Fuc(a1-2)[GalNAc(a1-3)]Gal(b1-4)GlcNAc(b1-2)Man(a1-6)]Man(b1-4)GlcNAc(b1-4)[Fuc(a1-6)]GlcNAc
# How it was run: as §1
# [10] = molecular target: Fuc(a1-2)[GalNAc(a1-3)]Gal(b1-4)[Fuc(a1-3)]GlcNAc(b1-3)GalNAc
# How it was run: as §1
# [11] = molecular target: Fuc(a1-3)[Gal(b1-4)]GlcNAc(b1-2)Man(a1-3)[Fuc(a1-3)[Gal(b1-4)]GlcNAc(b1-2)Man(a1-6)]Man(b1-4)GlcNAc(b1-4)[Fuc(a1-6)]GlcNAc
# How it was run: as §1
# [12] = molecular target: Fuc(a1-3)[Gal(b1-4)]GlcNAc(b1-3)Gal(b1-3)[Fuc(a1-4)]GlcNAc
# How it was run: as §1
# [13] = molecular target: Fuc(b1-3)GlcNAc
# How it was run: as §1
# [14] = molecular target: Gal(a1-4)Gal(b1-4)Glc
# How it was run: as §1
# [15] = molecular target: Gal(b1-3)Gal
# How it was run: as §1
# [16] = molecular target: Gal(b1-3)Gal(b1-4)GlcNAc
# How it was run: as §1
# [17] = molecular target: Gal(b1-3)GalNAc(a1-3)[Fuc(a1-2)]Gal(b1-4)Glc
# How it was run: as §1
# [18] = molecular target: Gal(b1-3)GalNAc(b1-3)Gal
# How it was run: as §1
# [19] = molecular target: Gal(b1-3)GalNAc(b1-4)Gal(b1-4)Glc
# How it was run: as §1
# [20] = molecular target: Gal(b1-3)GlcNAc(b1-2)Man(a1-3)[Gal(b1-3)GlcNAc(b1-2)Man(a1-6)]Man(b1-4)GlcNAc(b1-4)GlcNAc
# How it was run: as §1
# [21] = molecular target: Gal(b1-3)GlcNAc(b1-3)Gal(b1-4)[Fuc(a1-3)]GlcNAc
# How it was run: as §1
# [22] = molecular target: Gal(b1-3)[Fuc(a1-4)]GlcNAc(b1-2)Man(a1-3)[Gal(b1-3)[Fuc(a1-4)]GlcNAc(b1-2)Man(a1-6)]Man(b1-4)GlcNAc(b1-4)[Fuc(a1-6)]GlcNAc
# How it was run: as §1
# [23] = molecular target: Gal(b1-3)[Neu5Ac(a2-6)]GalNAc
# How it was run: as §1
# [24] = molecular target: Gal(b1-4)GlcNAc(b1-3)Gal(b1-4)GlcNAc(b1-2)Man(a1-3)[Gal(b1-4)GlcNAc(b1-3)Gal(b1-4)GlcNAc(b1-2)Man(a1-6)]Man(b1-4)GlcNAc(b1-4)GlcNAc
# How it was run: as §1
# [25] = molecular target: Gal(b1-4)GlcNAc(b1-3)Gal(b1-4)GlcNAc(b1-3)Gal(b1-4)GlcNAc(b1-3)Gal(b1-4)GlcNAc(b1-2)[Gal(b1-4)GlcNAc(b1-3)Gal(b1-4)GlcNAc(b1-3)Gal(b1-4)GlcNAc(b1-3)Gal(b1-4)GlcNAc(b1-6)]Man(a1-6)[Gal(b1-4)GlcNAc(b1-3)Gal(b1-4)GlcNAc(b1-3)Gal(b1-4)GlcNAc(b1-3)Gal(b1-4)GlcNAc(b1-2)Man(a1-3)]Man(b1-4)GlcNAc(b1-4)[Fuc(a1-6)]GlcNAc
# How it was run: as §1
# [26] = molecular target: Gal(b1-4)GlcNAc(b1-3)Gal(b1-4)GlcNAc(b1-3)GalNAc
# How it was run: as §1
# [27] = molecular target: Gal(b1-4)GlcNAc(b1-3)Gal(b1-4)[Fuc(a1-3)]GlcNAc(b1-3)Gal(b1-4)[Fuc(a1-3)]GlcNAc
# How it was run: as §1
# [28] = molecular target: Gal(b1-4)GlcNAc(b1-3)[Gal(b1-4)GlcNAc(b1-6)]Gal(b1-4)GlcNAc
# How it was run: as §1
# [29] = molecular target: Gal3S(b1-4)[Fuc(a1-3)]GlcNAc
# How it was run: as §1
# [30] = molecular target: GlcA(b1-3)GlcNAc
# How it was run: as §1
# [31] = molecular target: GlcNAc(a1-4)Gal(b1-4)GlcNAc(b1-3)Gal(b1-4)Glc
# How it was run: as §1
# [32] = molecular target: GlcNAc(b1-2)[GlcNAc(b1-4)]Man(a1-3)[GlcNAc(b1-4)][GlcNAc(b1-2)[GlcNAc(b1-6)]Man(a1-6)]Man(b1-4)GlcNAc(b1-4)[Fuc(a1-6)]GlcNAc
# How it was run: as §1
# [33] = molecular target: GlcNAc(b1-3)Gal(b1-4)GlcNAc(b1-3)Gal(b1-4)GlcNAc(b1-2)Man(a1-3)[GlcNAc(b1-3)Gal(b1-4)GlcNAc(b1-3)Gal(b1-4)GlcNAc(b1-2)Man(a1-6)]Man(b1-4)GlcNAc(b1-4)GlcNAc
# How it was run: as §1
# [34] = molecular target: GlcNAc(b1-3)Gal(b1-4)GlcNAc(b1-3)Gal(b1-4)GlcNAc(b1-3)Gal(b1-4)GlcNAc(b1-3)Gal(b1-4)GlcNAc(b1-2)Man(a1-3)[GlcNAc(b1-3)Gal(b1-4)GlcNAc(b1-3)Gal(b1-4)GlcNAc(b1-3)Gal(b1-4)GlcNAc(b1-3)Gal(b1-4)GlcNAc(b1-2)Man(a1-6)]Man(b1-4)GlcNAc(b1-4)GlcNAc
# How it was run: as §1
# [35] = molecular target: GlcNAc(b1-3)[GlcNAc(b1-6)]Gal(b1-4)GlcNAc
# How it was run: as §1
# [36] = molecular target: GlcNAc(b1-4)GlcNAc(b1-4)GlcNAc(b1-4)GlcNAc(b1-4)GlcNAc(b1-4)GlcNAc
# How it was run: as §1
# [37] = molecular target: Kdn(a2-3)Gal(b1-3)GlcNAc
# How it was run: as §1
# [38] = molecular target: Man(a1-3)[Man(a1-6)]Man(a1-6)[Man(a1-3)]Man(b1-4)GlcNAc(b1-4)GlcNAc
# How it was run: as §1
# [39] = molecular target: Neu5Ac(a2-3)Gal(b1-3)GalNAc(b1-4)[Neu5Ac(a2-8)Neu5Ac(a2-3)]Gal(b1-4)Glc
# How it was run: as §1
# [40] = molecular target: Neu5Ac(a2-3)Gal(b1-3)GalNAc6S
# How it was run: as §1
# [41] = molecular target: Neu5Ac(a2-3)Gal(b1-3)GlcNAc(b1-3)Gal(b1-4)GlcNAc
# How it was run: as §1
# [42] = molecular target: Neu5Ac(a2-3)Gal(b1-3)[Fuc(a1-4)]GlcNAc
# How it was run: as §1
# [43] = molecular target: Neu5Ac(a2-3)Gal(b1-4)GlcNAc(b1-2)Man(a1-3)[Neu5Ac(a2-3)Gal(b1-4)GlcNAc(b1-2)Man(a1-6)]Man(b1-4)GlcNAc(b1-4)GlcNAc
# How it was run: as §1
# [44] = molecular target: Neu5Ac(a2-3)Gal(b1-4)GlcNAc6S
# How it was run: as §1
# [45] = molecular target: Neu5Ac(a2-3)Gal(b1-4)[Fuc(a1-3)]GlcNAc(b1-3)Gal
# How it was run: as §1
# [46] = molecular target: Neu5Ac(a2-3)Gal(b1-4)[Fuc(a1-3)]GlcNAc(b1-3)GalNAc
# How it was run: as §1
# [47] = molecular target: Neu5Ac(a2-3)Gal(b1-4)[Fuc(a1-3)]GlcNAc(b1-6)[Gal(b1-3)]GalNAc
# How it was run: as §1
# [48] = molecular target: Neu5Ac(a2-3)GalNAc(b1-4)GlcNAc
# How it was run: as §1
# [49] = molecular target: Neu5Ac(a2-3)[Neu5Ac(a2-6)]GalNAc
# How it was run: as §1
# [50] = molecular target: Neu5Ac(a2-6)Gal(b1-3)GlcNAc(b1-3)[Gal(b1-4)GlcNAc(b1-6)]Gal(b1-4)Glc
# How it was run: as §1
# [51] = molecular target: Neu5Ac(a2-6)Gal(b1-4)GlcNAc(b1-3)Gal(b1-4)GlcNAc(b1-3)Gal(b1-4)GlcNAc(b1-2)Man(a1-3)[Neu5Ac(a2-6)Gal(b1-4)GlcNAc(b1-3)Gal(b1-4)GlcNAc(b1-3)Gal(b1-4)GlcNAc(b1-2)Man(a1-6)]GalNAc
# How it was run: as §1
# [52] = molecular target: Neu5Ac(b2-6)GalNAc
# How it was run: as §1
# [53] = molecular target: Neu5Ac9Ac(a2-3)Gal(b1-4)GlcNAc
# How it was run: as §1
# [54] = molecular target: Neu5Gc(a2-3)Gal(b1-4)GlcNAc
# How it was run: as §1
binder,measurement,setting,value
B1,glycan array binding signal (z-score),[1],-0.334
same,glycan array binding signal (z-score),[2],-0.163
same,glycan array binding signal (z-score),[3],-0.233
same,glycan array binding signal (z-score),[4],-0.168
same,glycan array binding signal (z-score),[5],8.8
same,glycan array binding signal (z-score),[6],0.206
same,glycan array binding signal (z-score),[7],-0.397
same,glycan array binding signal (z-score),[8],-0.609
same,glycan array binding signal (z-score),[9],-0.183
same,glycan array binding signal (z-score),[10],4.55
same,glycan array binding signal (z-score),[11],-0.347
same,glycan array binding signal (z-score),[12],-0.484
same,glycan array binding signal (z-score),[13],-0.346
same,glycan array binding signal (z-score),[14],-0.153
same,glycan array binding signal (z-score),[15],3.15
same,glycan array binding signal (z-score),[16],2.81
same,glycan array binding signal (z-score),[17],0.176
same,glycan array binding signal (z-score),[18],6.73
same,glycan array binding signal (z-score),[19],9.88
same,glycan array binding signal (z-score),[20],-0.248
same,glycan array binding signal (z-score),[21],-0.497
same,glycan array binding signal (z-score),[22],-0.165
same,glycan array binding signal (z-score),[23],2.93
same,glycan array binding signal (z-score),[24],4.99
same,glycan array binding signal (z-score),[25],0.09
same,glycan array binding signal (z-score),[26],0.84
same,glycan array binding signal (z-score),[27],-0.249
same,glycan array binding signal (z-score),[28],-0.249
same,glycan array binding signal (z-score),[29],-0.353
same,glycan array binding signal (z-score),[30],-0.457
same,glycan array binding signal (z-score),[31],-0.384
same,glycan array binding signal (z-score),[32],-0.628
same,glycan array binding signal (z-score),[33],3.84
same,glycan array binding signal (z-score),[34],-0.264
same,glycan array binding signal (z-score),[35],-0.258
same,glycan array binding signal (z-score),[36],0.197
same,glycan array binding signal (z-score),[37],-0.288
same,glycan array binding signal (z-score),[38],-0.003
same,glycan array binding signal (z-score),[39],-0.372
same,glycan array binding signal (z-score),[40],0.752
same,glycan array binding signal (z-score),[41],-0.343
same,glycan array binding signal (z-score),[42],-0.12
same,glycan array binding signal (z-score),[43],-0.517
same,glycan array binding signal (z-score),[44],-0.111
same,glycan array binding signal (z-score),[45],-0.311
same,glycan array binding signal (z-score),[46],3.44
same,glycan array binding signal (z-score),[47],0.977
same,glycan array binding signal (z-score),[48],-0.449
same,glycan array binding signal (z-score),[49],-0.425
same,glycan array binding signal (z-score),[50],-0.355
same,glycan array binding signal (z-score),[51],4.31
same,glycan array binding signal (z-score),[52],0.161
same,glycan array binding signal (z-score),[53],-0.485
same,glycan array binding signal (z-score),[54],-0.194
